The AC50 is the concentration at which the activity in the assay is half-maximal.

Records with an inconclusive call do not appear. The source made the active and inactive calls. Rule for the calls, unless noted: active = hit-call score of the fitted dose curve at least 0.9, where 1 is the maximum; inconclusive = response in the unintended direction; inactive = score below 0.9.

The target in assay [1] is human Retinoic Acid Receptor beta (RARb), RARB (gene 5915) (UniProt P10826). Put plainly: ATG_RARb_TRANS: Attagene TRANS-FACTORIAL HepG2 Assay for human Retinoic Acid Receptor beta (AID 2283004). The method in brief: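 Fluorescent capillary-electrophoresis detection of GAL4-UAS reporter mRNA defines the endpoint, with induction over DMSO-treated wells scored as activity. Transiently transfected human hepatoma HepG2 cells expressing exogenous NR–Gal4 proteins are exposed to test chemicals for 24 h.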
human Retinoic Acid Receptor beta (RARb), RARB (gene 5915), sequence (P10826 whole entry, looked up, the tested form may be a part): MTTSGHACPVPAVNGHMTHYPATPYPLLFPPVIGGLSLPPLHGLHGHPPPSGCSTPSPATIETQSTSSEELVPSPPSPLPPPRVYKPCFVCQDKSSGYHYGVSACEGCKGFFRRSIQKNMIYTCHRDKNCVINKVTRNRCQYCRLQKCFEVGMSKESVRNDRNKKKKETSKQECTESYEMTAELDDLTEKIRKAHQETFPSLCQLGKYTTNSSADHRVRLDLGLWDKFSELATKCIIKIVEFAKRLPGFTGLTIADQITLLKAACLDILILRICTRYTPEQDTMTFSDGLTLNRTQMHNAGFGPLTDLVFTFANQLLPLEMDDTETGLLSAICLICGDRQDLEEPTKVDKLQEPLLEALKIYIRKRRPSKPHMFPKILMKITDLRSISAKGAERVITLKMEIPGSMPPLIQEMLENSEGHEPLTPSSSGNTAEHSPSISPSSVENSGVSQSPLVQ

The nature of assay [2]: CCTE_Harrill_HTTr_Viability_MCF7: CCTE's 6-hour Cell Viability Assessment for the High-Throughput Transcriptomics (HTTr) Platform, in MCF-7 cells cultured in DMEM + 10% fetal bovine serum, Harrill Lab (AID 2284010; active = hit-call score of the fitted dose curve at least 0.9, where 1 is the maximum; inactive = score below 0.9). The method in brief:
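PI exclusion, high-content imaging; 8-pt dilution series, 6 h exposure; bidirectional fit vs DMSO (neg. ctrl/baseline); gain of signal = loss of membrane integrity.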

Assay [3] can be described thus: CCTE_Harrill_HTTr_Apoptosis_MCF7: CCTE's 6-hour Apoptosis Assessment for the High-Throughput Transcriptomics (HTTr) Platform, in MCF-7 cells cultured in DMEM + 10% fetal bovine serum, Harrill Lab (AID 2284011; active = hit-call score of the fitted dose curve at least 0.9, where 1 is the maximum; inactive = score below 0.9). The method in brief:
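Apoptosis in MCF-7 cells grown in DMEM with 10% fetal bovine serum was scored after a six hour exposure by high content imaging of caspase-3/7 activation (CellEvent Caspase 3/7 Green), with DMSO serving as negative control and baseline.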

Assay [4] has as its target Steroid hormone receptor ERR1 (Homo sapiens) (UniProt P11474). Put plainly: ATG_ERRa_TRANS: Attagene TRANS-FACTORIAL HepG2 Assay for human Estrogen-Related Receptor alpha (ERRa) (AID 2282971). The note with it: HepG2 Attagene TRANS reporter, ERRa transactivation. The method in brief:
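Signal gain relative to DMSO for an ERRa-Gal4 chimeric receptor, read as reporter mRNA by RT-PCR/capillary electrophoresis. Human HepG2 liver cells, transient multiplex reporter transfection, 24 h chemical exposure.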

The target in assay [5] is human Retinoic Acid Receptor gamma (RARg), RARG (gene 5916) (UniProt P13631). Put plainly: ATG_RARg_TRANS: Attagene TRANS-FACTORIAL HepG2 Assay for human Retinoic Acid Receptor gamma (RARg) (AID 2283009). The method in brief: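 Readout: reporter transcript levels via RT-PCR, 6-FAM primer-extension labelling, HpaI digestion and capillary electrophoresis. Cells: HepG2 carrying transfected RARg-GAL4 chimera plus UAS reporter set. Dosing 24 h; DMSO negative control.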
human Retinoic Acid Receptor gamma (RARg), RARG (gene 5916), sequence (P13631 whole entry, looked up, the tested form may be a part): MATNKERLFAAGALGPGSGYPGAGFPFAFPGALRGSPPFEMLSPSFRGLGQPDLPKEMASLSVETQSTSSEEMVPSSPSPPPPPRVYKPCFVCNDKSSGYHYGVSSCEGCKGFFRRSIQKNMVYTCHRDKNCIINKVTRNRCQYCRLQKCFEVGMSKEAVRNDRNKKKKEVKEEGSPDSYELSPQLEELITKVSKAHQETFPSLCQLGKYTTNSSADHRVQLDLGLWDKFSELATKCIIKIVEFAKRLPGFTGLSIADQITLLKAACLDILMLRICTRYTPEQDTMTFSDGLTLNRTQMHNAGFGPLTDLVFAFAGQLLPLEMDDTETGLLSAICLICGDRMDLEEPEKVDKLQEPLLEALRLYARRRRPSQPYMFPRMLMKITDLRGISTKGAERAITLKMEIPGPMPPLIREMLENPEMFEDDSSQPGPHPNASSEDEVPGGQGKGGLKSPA

The target in assay [6] is Estrogen receptor beta (Homo sapiens) (UniProt Q92731). Put plainly: OT_ER_ERbERb_0480: Odyssey Thera (OT) 8-hour HEK293T Protein-Complementation Assay for Estrogen Receptor-beta/-beta Homodimer (AID 2283357).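 Note: active means signal gain over DMSO baseline.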 The method in brief: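 ER-beta LBD homodimer PCA stably expressed in HEK293T; 8 h compound exposure, then formaldehyde fixation and Draq5 staining. Gain in nuclear/cytoplasmic fluorescence intensity versus DMSO vehicle, read on laser scanning cytometer.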
Estrogen receptor beta (Homo sapiens), sequence (Q92731 whole entry, looked up, the tested form may be a part): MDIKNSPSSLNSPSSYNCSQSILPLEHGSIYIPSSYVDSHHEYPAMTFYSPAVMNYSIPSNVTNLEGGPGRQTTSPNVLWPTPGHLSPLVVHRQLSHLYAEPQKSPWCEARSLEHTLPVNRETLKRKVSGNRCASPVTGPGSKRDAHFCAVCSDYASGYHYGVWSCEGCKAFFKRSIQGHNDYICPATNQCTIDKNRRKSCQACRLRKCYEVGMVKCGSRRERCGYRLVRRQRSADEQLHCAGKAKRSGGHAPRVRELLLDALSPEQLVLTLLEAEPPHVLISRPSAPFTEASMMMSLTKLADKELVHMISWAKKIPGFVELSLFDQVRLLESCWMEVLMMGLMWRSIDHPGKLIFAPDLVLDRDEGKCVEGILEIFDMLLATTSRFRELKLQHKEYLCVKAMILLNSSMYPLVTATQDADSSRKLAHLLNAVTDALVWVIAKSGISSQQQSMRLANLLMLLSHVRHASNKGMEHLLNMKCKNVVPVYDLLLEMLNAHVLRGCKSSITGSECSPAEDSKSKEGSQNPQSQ

For assay [7] the target is unchanged. Put plainly: OT_ER_ERbERb_1440: Odyssey Thera (OT) 24-hour HEK293T Protein-Complementation Assay for Estrogen Receptor-beta/-beta Homodimer (AID 2283380).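 Note: scored as signal increase over DMSO baseline for both agonists and antagonists.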 The method in brief: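 Fluorescence increase, nuclear for agonists or whole-cell for antagonists, relative to DMSO vehicle, quantified by laser scanning cytometer after fixation and Draq5 staining. Readout from 24 h treatment of HEK293T cells carrying complementation-paired ER beta LBD (aa 310-547).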

For assay [8], the target named is Retinoic acid receptor RXR-alpha (Homo sapiens) (UniProt P19793). Put plainly: OT_NURR1_NURR1RXRa_1440: Odyssey Thera (OT) 24-hour HEK293T Protein Complementation Assay for Nurr1/retinoid X receptor (RXR) (AID 2283386). The method in brief: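 Fluorescence PCA read-out; HEK293T; 24 h post-dose; bait/prey fused to reporter fragments; gain-of-signal fit vs DMSO negative control.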
Retinoic acid receptor RXR-alpha (Homo sapiens), sequence (P19793 whole entry, looked up, the tested form may be a part): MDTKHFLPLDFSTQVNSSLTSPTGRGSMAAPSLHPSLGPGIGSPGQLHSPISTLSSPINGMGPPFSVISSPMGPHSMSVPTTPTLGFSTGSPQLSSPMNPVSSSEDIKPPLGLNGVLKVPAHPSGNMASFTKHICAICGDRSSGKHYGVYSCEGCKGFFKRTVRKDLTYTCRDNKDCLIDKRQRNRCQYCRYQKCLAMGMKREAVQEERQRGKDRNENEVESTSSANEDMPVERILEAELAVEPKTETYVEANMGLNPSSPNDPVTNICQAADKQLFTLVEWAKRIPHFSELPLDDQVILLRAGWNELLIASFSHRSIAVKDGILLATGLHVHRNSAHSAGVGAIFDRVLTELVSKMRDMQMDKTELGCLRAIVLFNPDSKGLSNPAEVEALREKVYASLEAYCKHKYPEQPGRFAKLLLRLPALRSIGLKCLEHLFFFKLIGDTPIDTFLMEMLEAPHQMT

Assay [9] deals with Peroxisome proliferator-activated receptor gamma (Homo sapiens) (UniProt P37231). Put plainly: OT_PPARg_PPARgSRC1_0480: Odyssey Thera (OT) 8-hour Protein-Complementation Assay for Peroxisome Proliferator-activated Receptor Gamma / SRC-1 Co-activator (AID 2283387).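 Note: nuclear to cytoplasmic split Venus YFP fluorescence ratio reporting PPARg SRC-1 interaction.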 The method in brief: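 HEK293T transiently transfected with PPARg and SRC-1 fused to Venus YFP fragments, compounds 8 h at 37C. Fixed, Draq5-stained cells imaged; nuclear/cytoplasmic 488 nm fluorescence ratio over at least 350 cells per image; gain fitted versus DMSO.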
Peroxisome proliferator-activated receptor gamma (Homo sapiens), sequence (P37231 whole entry, looked up, the tested form may be a part): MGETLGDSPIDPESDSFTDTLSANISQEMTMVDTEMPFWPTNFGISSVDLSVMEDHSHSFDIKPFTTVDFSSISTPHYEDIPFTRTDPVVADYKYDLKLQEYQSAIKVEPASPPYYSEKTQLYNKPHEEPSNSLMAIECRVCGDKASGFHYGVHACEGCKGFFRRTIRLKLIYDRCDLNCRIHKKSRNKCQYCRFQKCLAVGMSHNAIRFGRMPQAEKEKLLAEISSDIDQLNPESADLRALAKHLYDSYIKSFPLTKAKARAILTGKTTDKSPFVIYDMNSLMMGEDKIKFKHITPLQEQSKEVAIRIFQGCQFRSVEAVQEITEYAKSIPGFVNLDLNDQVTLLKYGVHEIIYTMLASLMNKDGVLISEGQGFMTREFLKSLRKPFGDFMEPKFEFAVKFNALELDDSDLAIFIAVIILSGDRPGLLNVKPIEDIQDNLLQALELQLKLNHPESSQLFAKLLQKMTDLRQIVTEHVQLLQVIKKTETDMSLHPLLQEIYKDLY

Assay [10] can be described thus: ACEA_AR_agonist_AUC_viability: ACEA Biosciences xCELLigence Real-Time Cell Analysis on Androgen Receptor Agonism for Viability (AID 2283775).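 For AC50: viability read 80 hours after compound addition.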 The method in brief: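 Viability endpoint from xCELLigence impedance in 22Rv1 prostate cells at 80 h. Eight-point series, 100 uM maximum final.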
A short description of assay [11]: ACEA_AR_antagonist_AUC_viability: ACEA Biosciences xCELLigence Real-Time Cell Analysis on Androgen Receptor Antagonism for Viability (AID 2283776).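 Note: area under impedance growth curve at 80 h after dosing as viability; hits lower the growth signal relative to DMSO meaning cytotoxicity.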 The method in brief:
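22Rv1 human prostate cancer cells were seeded on electrode plates, monitored overnight, then exposed to eight 1:4 dilutions from 100 uM final. Impedance-based growth kinetics at 80 h gave an AUC viability endpoint normalized to DMSO.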

Assay [12] concerns the target Oxysterols receptor LXR-beta (Homo sapiens) (UniProt P55055). Put plainly: ATG_LXRb_TRANS: Attagene TRANS-FACTORIAL HepG2 Assay for human Liver X Receptor beta (LXRb) (AID 2282981). The following applies: HepG2 Attagene TRANS GAL4-LXRb reporter, mRNA. The method in brief: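 After 24 h of chemical treatment, transfected HepG2 cells yield total RNA; reporter cDNA is PCR-amplified, FAM-labelled, HpaI-cut and run on capillary electrophoresis. Signal reflects chimeric LXRb-Gal4 activity on GAL4-UAS reporters.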

The target of assay [13] is Estrogen-related receptor gamma (Homo sapiens) (UniProt P62508). Put plainly: ATG_ERRg_TRANS: Attagene TRANS-FACTORIAL HepG2 Assay for human Estrogen-Related Receptor gamma (ERRg) (AID 2282977).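 Note: hits increase reporter signal over DMSO so potencies reflect activators.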 The following applies: HepG2 Attagene TRANS reporter, ERRg transactivation. The method in brief:
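Readout: fluorescent reporter-mRNA fragments resolved by capillary electrophoresis after RT-PCR and HpaI cut. Cells: transiently transfected HepG2 carrying GAL4-UAS reporters driven by exogenous NR-Gal4 chimeras, dosed 24 h. Activity fitted upward relative to DMSO baseline.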

A short description of assay [14]: ATG_ERE_CIS: Attagene CIS-FACTORIAL HepG2 Assay for Estrogen Response Element (ERE) (AID 2282940; active = hit-call score of the fitted dose curve at least 0.9, where 1 is the maximum; inactive = score below 0.9). The note with it: HepG2 ERE cis-reporter, Attagene RNA transcript; actives raise or lower the signal. The method in brief:
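Human liver cells (HepG2) bearing transiently transfected, promoter-regulated reporter units were exposed 24 h. Reporter mRNA induction was detected by capillary electrophoresis of labelled RT-PCR products and fitted bidirectionally to DMSO.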

Read-out in assay [15]: Pselectin, SELP (gene 6403)
Put plainly: BSK_4H_Pselectin: BioMAP Diversity Plus: 4H Assay for Pselectin Biomarker Activity (AID 2283026; active = hit-call score of the fitted dose curve at least 0.9, where 1 is the maximum; inactive = score below 0.9). The note with it: primary human endothelial cells (HUVEC); actives raise or lower the signal. The method in brief:
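HUVEC, 24 h chemical exposure; P-selectin read by ELISA. Bidirectional curve fit vs DMSO baseline; gain or loss of signal scored.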

Read-out in assay [16]: serum amyloid A (SAA), SAA1 (gene 6288)
Put plainly: BSK_CASM3C_SAA: BioMAP Diversity Plus: CASM3C Assay for serum amyloid A (SAA) Biomarker Activity (AID 2283049; active = hit-call score of the fitted dose curve at least 0.9, where 1 is the maximum; inactive = score below 0.9;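 note: SAA protein level quantified by ELISA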). The following applies: primary human coronary artery smooth muscle cells; actives raise or lower the signal.

Read-out in assay [17]: Interferon-gamma inducible Protein 10 (IP10), CXCL10 (gene 3627)
Put plainly: BSK_hDFCGF_IP10: BioMAP Diversity Plus: hDFCGF Assay for Interferon-gamma inducible Protein 10 (IP10) Biomarker Activity (AID 2283053; active = hit-call score of the fitted dose curve at least 0.9, where 1 is the maximum; inactive = score below 0.9). The note with it: primary human foreskin fibroblasts; actives raise or lower the signal. The method in brief: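 ELISA read-out of IP-10 (CXCL10) from primary human skin fibroblasts, 24 h after compound addition. Gain or loss of signal versus DMSO baseline, bidirectional curve fitting.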

Read-out in assay [18]: Vascular cell adhesion molecule 1 (VCAM1), VCAM1 (gene 7412)
Put plainly: BSK_CASM3C_VCAM1: BioMAP Diversity Plus: CASM3C Assay for Vascular cell adhesion molecule 1 (VCAM1) Biomarker Activity (AID 2283055; active = hit-call score of the fitted dose curve at least 0.9, where 1 is the maximum; inactive = score below 0.9;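 note: VCAM-1 protein level quantified by ELISA on the cells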). The note with it: primary human coronary artery smooth muscle cells; actives raise or lower the signal.

Read-out in assay [19]: Macrophage colony-stimulating factor (MCSF), CSF1 (gene 1435)
Put plainly: BSK_hDFCGF_MCSF: BioMAP Diversity Plus: hDFCGF Assay for Macrophage colony-stimulating factor (MCSF) Biomarker Activity (AID 2283060; active = hit-call score of the fitted dose curve at least 0.9, where 1 is the maximum; inactive = score below 0.9). The following applies: AC50: primary human foreskin fibroblasts, actives raise or lower the signal unless noted; outcome: primary human foreskin fibroblasts, actives raise or lower the signal unless noted. The method in brief:
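fibroblasts (human foreskin, primary), 24 h post-dose; M-CSF by ELISA; bidirectional fit, DMSO = baseline.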

Steroid hormone receptor ERR1 (Homo sapiens), sequence (P11474 whole entry, looked up, the tested form may be a part): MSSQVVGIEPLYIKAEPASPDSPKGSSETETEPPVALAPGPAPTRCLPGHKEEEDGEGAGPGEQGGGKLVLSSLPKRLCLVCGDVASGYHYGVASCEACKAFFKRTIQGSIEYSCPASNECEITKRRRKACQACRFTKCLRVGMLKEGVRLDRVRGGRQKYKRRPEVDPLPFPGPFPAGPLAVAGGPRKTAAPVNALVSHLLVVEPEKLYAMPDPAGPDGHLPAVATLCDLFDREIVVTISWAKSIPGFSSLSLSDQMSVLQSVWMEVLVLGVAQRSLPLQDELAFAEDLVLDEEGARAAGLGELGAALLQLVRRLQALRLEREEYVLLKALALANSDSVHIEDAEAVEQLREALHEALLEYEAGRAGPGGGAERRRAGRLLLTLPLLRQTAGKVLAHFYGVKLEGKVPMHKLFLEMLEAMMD
Oxysterols receptor LXR-beta (Homo sapiens), sequence (P55055 whole entry, looked up, the tested form may be a part): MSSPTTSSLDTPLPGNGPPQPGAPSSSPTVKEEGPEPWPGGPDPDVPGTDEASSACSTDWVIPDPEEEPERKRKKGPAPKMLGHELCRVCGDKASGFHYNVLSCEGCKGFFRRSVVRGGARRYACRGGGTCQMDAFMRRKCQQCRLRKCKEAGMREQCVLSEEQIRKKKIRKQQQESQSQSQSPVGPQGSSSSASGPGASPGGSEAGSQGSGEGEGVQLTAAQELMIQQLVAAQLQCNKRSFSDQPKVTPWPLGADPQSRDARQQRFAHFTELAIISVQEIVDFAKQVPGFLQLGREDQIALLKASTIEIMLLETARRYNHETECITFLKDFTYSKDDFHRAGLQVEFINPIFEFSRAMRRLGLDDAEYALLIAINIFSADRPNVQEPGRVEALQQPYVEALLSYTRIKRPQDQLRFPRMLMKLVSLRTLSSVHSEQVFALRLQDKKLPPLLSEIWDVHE
Estrogen-related receptor gamma (Homo sapiens), sequence (P62508 whole entry, looked up, the tested form may be a part): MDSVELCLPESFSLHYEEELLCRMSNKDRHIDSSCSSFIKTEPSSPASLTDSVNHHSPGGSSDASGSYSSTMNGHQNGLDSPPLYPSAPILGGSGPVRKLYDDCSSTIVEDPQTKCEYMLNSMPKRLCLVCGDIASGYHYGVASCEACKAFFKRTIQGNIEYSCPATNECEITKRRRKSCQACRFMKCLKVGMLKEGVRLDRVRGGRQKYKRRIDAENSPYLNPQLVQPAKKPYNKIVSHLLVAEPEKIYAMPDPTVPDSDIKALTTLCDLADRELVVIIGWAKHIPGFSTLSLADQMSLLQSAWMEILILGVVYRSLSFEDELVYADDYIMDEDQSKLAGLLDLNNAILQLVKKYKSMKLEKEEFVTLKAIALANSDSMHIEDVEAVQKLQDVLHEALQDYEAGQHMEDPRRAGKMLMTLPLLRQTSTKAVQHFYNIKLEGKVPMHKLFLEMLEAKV

`Cc1ccnc(N)c1`: the compound was classed as inactive in assay [1], in [2] and in [3].

Consider `CCCCCCC1CCCC(=O)O1` (stereo unspecified), for which, in assay [4], the outcome was inactive.

On to `Cc1cc(O)cc(C)c1Cl`, for which the compound was classed as inactive in assay [5], in assay [8], in [9], in [2] and in assay [3]. In addition, the concentration at half-maximal activity (AC50) in [6] was 25 µM (active); in [7] it was 31.6 µM (active); in assay [10], 3.98 µM (active); in assay [11], 8.88 µM (active).

For the compound `COc1c2occc2cc2ccc(=O)oc12`, the outcome in assay [2] and in assay [3] was inactive.

For the compound `Cc1ccccc1S(N)(=O)=O`, in [12], the compound was classed as inactive.

Take `O=C1NC(=O)[C@@H]2CC=CC[C@H]12`: the compound was called inactive in [4].

For `CO[Si](CCCNCCN)(OC)OC`, the result in assay [1], in assay [6], in assay [7], in assay [9] and in assay [11] was inactive.

Consider `CC(C)=CCOC(=O)c1ccccc1`, for which the call in [13] and in assay [12] was inactive.

As for `O=C(O)c1ccccc1C(=O)O`, the call in assay [14], in assay [1], in assay [8], in assay [10] and in assay [11] was inactive.

As for `O=C1CCCCCCCCCCCCCC1`, the outcome in assay [14] was inactive.

Turning to `CC(C)CC(=O)CC(C)CC(C)C` (stereo unspecified), the concentration at half-maximal activity (AC50) was 30.1 µM (active) in assay [15] and 37.2 µM (active) in assay [18]. The outcome in assay [16], in assay [17] and in [19] was inactive.

Regarding `c1cc(N(CC2CO2)CC2CO2)ccc1Cc1ccc(N(CC2CO2)CC2CO2)cc1` (stereo unspecified), the outcome in [14] and in assay [4] was inactive.

In the case of `O=C(OCc1ccccc1)c1ccccc1`, the compound was called inactive in assay [4], in assay [9], in assay [2] and in assay [3].

With `CCC(C)(CCC(C)C)C(=O)O` (stereo unspecified), the compound was classed as inactive in assay [4], in [1], in assay [10] and in assay [11].

In the case of `O=C(Oc1ccccc1)c1ccccc1`, the compound was classed as inactive in assay [13], in [12], in assay [1], in assay [5], in [6] and in assay [7]. For the same compound, the outcome in assay [8], in assay [9], in assay [10], in assay [11], in assay [2] and in assay [3] was inactive.

For the compound `COC(=O)CCSCCC(=O)OC`, the outcome in assay [13] and in assay [5] was inactive.

With `Sc1nc2ccccc2s1`, the outcome in assay [15], in assay [16], in assay [17], in assay [19], in [6] and in assay [7] was inactive. The result in assay [9] and in [11] was inactive. Further, the AC50 in assay [18] was 0.016 µM (active).

Take `CCC(C)=NO`: the compound was called inactive in assay [1], in assay [15], in assay [16], in assay [17], in assay [18] and in assay [19]. Besides, the compound was classed as inactive in assay [6], in assay [7], in assay [8], in assay [10], in assay [2] and in [3]. In [11], the AC50 is 50 µM (active).

Turning to `O=[N+]([O-])c1ccc2nc[nH]c2c1`, the compound was classed as inactive in assay [14], in assay [2] and in assay [3].

Turning to `COCCCN`, the outcome in assay [14] was inactive.

As for `O=C(O)Cc1c[nH]c2ccccc12`, the call in assay [4], in assay [13], in assay [2] and in assay [3] was inactive.

In the case of `c1ccc2c(c1)Oc1ccccc1S2`, the concentration at half-maximal activity (AC50) in assay [14] was 63.7 µM (active).

For `CCCCCCC(O)CCCCCCCCCCC(=O)OC` (stereo unspecified), the outcome in [1], in assay [5], in assay [15], in [16], in assay [17] and in [18] was inactive. In addition, in [19], the result was inactive.

With `OCCOCCOCCOCCOCCO`, the compound was classed as inactive in [4] and in assay [12].

For the compound `O=C(CC(C(=O)OC1CCCCC1)S(=O)(=O)O)OC1CCCCC1` (stereo unspecified), the outcome in assay [13], in [6], in [7], in assay [8], in assay [9] and in [10] was inactive. The compound was classed as inactive in assay [11].

The values are drawn from PubChem BioAssay (EPA / NIEHS).
